Bioassay records (PubChem BioAssay)
Compounds with a hit are over-represented: about 2.8% of the library has one in this group of screens.
HEK293 tox – cytotoxicity counter-screen for GLP-1 receptor inverse agonists | HEK293 cAMP-luciferase reporter cells, luminescence, 24 h | Potency, µM (titrated, usually from 38.3 µM), inactives show at the highest dose activity change, negative = inhibition, hits mostly inhibitors | actives 0.13% (n = 410,000);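 note: loss of luciferase light is scored as toxicity; % is set by controls: 0 for no effect and ±100 for the full control effect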
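1536-well qHTS counterscreen of the MLSMR; 200 cells/uL, 12 h pre-incubation, 23 nL cpd, 24 h at 37 deg C 5% CO2, luciferase detection reagent, 12 min RT, luminescence. Inhibition = undesired.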
Mito fusion yeast – mitochondrial division inhibition or fusion activation; S. cerevisiae fusion-defective mutant growth rescue, CellTiterGlo 48 h; Potency, µM (series often up to 46.1 µM), for inactives: top-dose growth rescue (activation), usual class: activators; actives 0.23% (n = 320,000); note: % of control where 0% means no effect; nearly all actives have a fitted effect of over 45% in size
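S. cerevisiae fusion-defective temperature-sensitive mutants (e.g. fzo1-1, mgm1-5) grown 48 h at 37C in YPEG (ethanol/glycerol non-fermentable) medium with 23 nl compound per well; growth rescue read as CellTiterGlo luminescence.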
GLP1R ag – activates the human GLP-1 receptor; AID 624172; HEK293 GLP-1R CRE-luciferase, luminescence, 4-6 h; cells express a hypersensitive GLP-1R form; Potency, µM (titrated, usually from 45.6 µM), for inactives: top-dose activation, most hits filed as activators; actives 0.007% (n = 380,000); note: % of control where 0% means no effect
Target sequence (P43220 whole entry, looked up): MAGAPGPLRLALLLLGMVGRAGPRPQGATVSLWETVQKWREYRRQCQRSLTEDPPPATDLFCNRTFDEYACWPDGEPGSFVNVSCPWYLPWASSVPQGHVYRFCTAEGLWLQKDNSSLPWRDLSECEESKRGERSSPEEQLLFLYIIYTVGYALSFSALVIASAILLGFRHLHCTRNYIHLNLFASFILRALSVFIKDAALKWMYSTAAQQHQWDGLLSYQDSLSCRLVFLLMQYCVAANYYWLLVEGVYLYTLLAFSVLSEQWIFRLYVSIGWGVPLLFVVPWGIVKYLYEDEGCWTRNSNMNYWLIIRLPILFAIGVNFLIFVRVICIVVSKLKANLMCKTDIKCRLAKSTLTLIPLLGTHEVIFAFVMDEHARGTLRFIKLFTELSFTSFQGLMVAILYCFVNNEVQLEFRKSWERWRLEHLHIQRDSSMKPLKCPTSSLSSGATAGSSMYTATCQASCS
GLP-1R inv ag – GLP-1 receptor (human) inverse agonism. P43220. HEK293 GLP-1R CRE-luciferase, luminescence, 24 h; GLP-1R form is constitutively active. Potency, µM (series often up to 38.3 µM), for inactives: at the highest dose activity change, negative = inhibition, most hits filed as inhibitors. actives 1.6% (n = 410,000). AID 624417; note: % is set by controls: 0 for no effect and ±100 for the full control effect; nearly all actives have a fitted effect of over 55% in size
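qHTS in 1536-well format: reporter HEK293 cells expressing constitutive GLP-1R activity in DMEM + 10% Nu serum, 24 hr with compounds at 37 deg C, luminescence read after 12 min with detection reagent.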
BRCA1 expr up – increases BRCA1 expression. MCF7-BRCA1-FFLuc reporter, luminescence, 48 h; response scale: scaled: vehicle 0%, 10 µM genistein 100%. Potency, µM (doses to about 46.1 µM), inactives show at the highest dose activation, usual class: activators. actives 1.1% (n = 380,000); note: nearly all actives have a fitted effect of over 80% in size
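MCF7-BRCA1-FFLuc, 2000 cells/well; 2 h attach, 37 °C/5% CO2; compound 48 h; luciferase substrate 15 min; luminescence end-point. Norm. to genistein 10 microM max activation and DMSO; concentration-response curves fitted.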
Active calls of the source: *; ? = inconclusive; · = no result shown. Calls come from the whole dose curve; as a rule, active = well fitted curve in the direction sought with a large enough effect; inconclusive = small, poorly fitted or top-dose-only effect, or another doubt; inactive = no such curve, though single readings can be large; an effect the other way counts as inactive or inconclusive. Potency is the fitted concentration of half-maximal effect.

SMILES	HEK293 tox	Mito fusion yeast	GLP1R ag	GLP-1R inv ag	BRCA1 expr up
CCN1CCN(C(=O)c2ccc(CSc3ccc(C)cc3)cc2)CC1	11%	-19%	0%	?	4%
Cc1cc(SCC(=O)c2ccccc2)nc(C)n1	-11%	2%	1%	11%	10µM*
Cc1ccccc1Cn1nnc(C(=O)Nc2ccc3c(c2)OCCO3)c1N	8%	-6%	8%	?	3.5µM*
CCc1nnc(NC(=O)c2nc(Cl)ccc2Cl)s1	-4%	-2%	-1%	18%	-34%
Cc1ccc(-c2nnc(Cc3ccc(Cl)cc3)o2)cc1	0%	5%	21%	?	13µM*
Cc1cc(C)c2c(N)c(C(=O)Nc3ncc(C)s3)sc2n1	247%	14%	-27%	1.3µM*	-85%
Cc1cccc(C2=NN(c3ccc(Br)cc3)[C@@H](C(=O)N3CCOC3=O)[C@@H]2c2ccc(F)cc2)c1	62%	26%	-3%	8.9µM*	-43%
COC(=O)C1=CN(c2ccc(OC)cc2)C(N)=C(C#N)C1c1cccc2ccccc12 (centres undefined)	-10%	·	·	?	·
COc1ccc(C(=O)N(CCc2ccccc2)Cc2ccccc2)c(OC)n1	7%	-4%	15%	5.6µM*	-20%
CC(c1ccccc1C(O)c1ccccc1)N(C)C (centres undefined)	-26%	-1%	-1%	-10%	0%
CSc1ccc(CN(C)C(=O)c2cccc(S(=O)(=O)N3CCN(Cc4ccccc4)CC3)c2)cc1	-12%	20%	7%	11µM*	-65%
CCC(C)NC(=O)c1ccc(COc2ccccc2Cl)cc1 (centres undefined)	?	1%	5%	0%	45%
COCCn1c(C)cc(C(=O)COC(=O)Cc2n[nH]c(=O)c3ccccc23)c1C	3%	16%	26%	24%	8.9µM*
Cc1ccc(NC(=O)CCc2c(C)nn(-c3ccc(N4CCOCC4)nn3)c2C)c(C)c1	-8%	5%	-1%	0%	0%
CC(C)c1cccc(C(C)C)c1OC(=O)[C@H]1OC(c2ccc(Br)cc2)=C[C@@H]1c1ccc(Br)cc1	-7%	12%	-2%	13µM*	-36%
Cn1ccnc1SCc1cn2cc(Br)ccc2n1	-13%	-15%	-21%	4.5µM*	-48%
COc1ccc(S(=O)(=O)Nc2ccc(S(=O)(=O)NCC3CCCO3)cc2)cc1 (centres undefined)	-2%	-1%	7%	3%	-17%
COC(=O)c1nn(-c2ccc(OC)cc2)c(=O)cc1O	1%	1.6µM*	-4%	-1%	7%
CC(C)=CCC(C)(C)CNC(=O)NC1CCCCC1	-1%	2%	-3%	10µM*	11%
CC1c2ccsc2CCN1S(=O)(=O)c1ccccc1 (centres undefined)	3%	-6%	4%	?	-2%
COc1cc(C(=O)Nc2nc3ccc(S(C)(=O)=O)cc3s2)cc(OC)c1C	-26%	0%	11%	-5%	0%
Fc1ccc(C(CCNCc2cccs2)c2ccco2)cc1 (centres undefined)	-10%	-2%	13%	?	-10%
O=C(CCS(=O)(=O)c1ccc(F)cc1)Nc1nc(-c2ccccn2)cs1	?	4%	0%	?	-75%
c1ccc(CSc2ccc(-c3cccs3)nn2)cc1	-1%	3%	3%	-14%	?
COC(=O)Cc1c(OC)ccn(CCc2c[nH]c3ccccc23)c1=O	-8%	3%	2%	-27%	2.2µM*
C/C(=N\NC(=O)c1cccnc1)c1c(O)cc(C)oc1=O	3%	0%	-1%	-9%	-13%
COc1ccc(CC(=O)NNS(=O)(=O)c2ccc3ccccc3c2)cc1OC	?	-1%	1%	0%	-10%
C=CCN(CC=C)C(=S)NC(=O)c1ccc(-c2ccccc2)cc1	?	8%	-11%	?	-45%
CCOc1ccc(OCC(O)CNC2CCN(Cc3ccccc3)CC2)cc1 (centres undefined)	-7%	-7%	-23%	?	-70%
Cc1ccc(Cc2c[nH]c(=S)s2)cc1	?	0%	3%	-19%	0%
